Measurements as given in PubChem BioAssay (NCI).
Several values for one entry are separate records, joined by “and”; a condition that tells them apart may be missing. Equal entries are not always repeated. The panel holds about 79,000 compounds, 15% with a hit somewhere; the sample as a whole holds those more often. Where a structure was tested more than once in an assay, its records may differ in their call. Activity calls are given as the source filed them. No stated cut-off is given here; in the data, active means growth inhibition above about 70%; inactive means the rest.

Key:
[1] = NCI Yeast Anticancer Drug Screen. Data for the rad50 strain (AID 155);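 further: 0% = growth of vehicle-only cultures of the same strain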; details: S. cerevisiae rad50 strain growth inhibition, stronger effect = higher value
In short: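 Compounds were tested on a yeast strain with an engineered DNA damage repair alteration; the reported value is growth inhibition normalised to vehicle treatment.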

[2] = NCI Yeast Anticancer Drug Screen. Data for the mec2-1 strain (AID 157); details: S. cerevisiae mec2-1 strain, stronger effect = higher value
In short: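 Readout is yeast growth inhibition, normalised to vehicle-treated controls, in the mec2-1 strain exposed to compound.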

[3] = NCI Yeast Anticancer Drug Screen. Data for the sgs1 mgt1 strain (AID 161);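 further: 0% = growth of cultures given vehicle only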; details: S. cerevisiae sgs1 mgt1 strain, stronger effect = higher value
In short: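 This yeast growth screen uses a strain with defined DNA-repair lesions; compound-treated growth is compared with vehicle-treated growth.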

[4] = NCI Yeast Anticancer Drug Screen. Data for the cln2 rad14 strain (AID 165);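 further: 0% = growth equal to vehicle treated cultures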; details: S. cerevisiae cln2 rad14 strain, stronger effect = higher value
In short: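 Relative to vehicle controls, growth inhibition of compound-treated cln2 rad14 yeast was recorded.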

[5] = NCI Yeast Anticancer Drug Screen. Data for the bub3 strain (AID 167); details: S. cerevisiae bub3 mutant strain, stronger effect = higher value
In short: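 Growth of a checkpoint-deficient yeast mutant is measured after compound exposure. Values represent inhibition relative to vehicle.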

[6] = NCI Yeast Anticancer Drug Screen. Data for the mlh1 rad18 strain (AID 175); details: S. cerevisiae mlh1 rad18 strain growth inhibition, stronger effect = higher value
In short: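 Test agents were incubated with a yeast strain of defined genotype (DNA damage repair defect). Inhibition of growth was derived by comparison with vehicle-exposed cultures.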

[7] = at 5.0 µM (retest, dose inferred, filed as 0.5)
[8] = at 50.0 µM (retest, dose inferred, filed as 5.0)

Row | SMILES | growth inhibition [1, 7] | growth inhibition [1, 8] | growth inhibition ([1]; at 50.0 µM) | growth inhibition [2, 7] | growth inhibition [2, 8] | growth inhibition ([2]; at 50.0 µM) | growth inhibition [3, 7] | growth inhibition [3, 8] | growth inhibition ([3]; at 50.0 µM) | growth inhibition [4, 7] | growth inhibition [4, 8] | growth inhibition ([4]; at 50.0 µM) | growth inhibition [5, 7] | growth inhibition [5, 8] | growth inhibition ([5]; at 50.0 µM) | growth inhibition [6, 7] | growth inhibition [6, 8] | growth inhibition ([6]; at 50.0 µM)
1 | C[C@]12CC/C(=N\NC(=O)c3ccncc3)C[C@@H]1CC[C@@H]1[C@@H]2CC[C@]2(C)[C@@H](O)CC[C@@H]12 | 0% (inactive) | 52% (inactive) | 68.9% (inactive) | 5% (inactive) | 54% (inactive) | 29.1% (inactive) | 13% (inactive) | 65% (inactive) | 77.3% (active) | 6% (inactive) | 8% (inactive) | 66.8% (inactive) | 2% (inactive) | 37% (inactive) | 35% (inactive) | 10% (inactive) | 46% (inactive) | 59.1% (inactive)
2 | CCC[CH2][Sn]1([CH2]CCC)[O]CC(CN(C)Cc2ccccc2)[O]1 (centres undefined) | 3% (inactive) | 3% (inactive) | 88.7% (active) | 12% (inactive) | 12% (inactive) | 90.1% (active) | -5% (inactive) | -5% (inactive) | 20.2% (inactive) | -2% (inactive) | -2% (inactive) | 89.2% (active) | -1% (inactive) | -1% (inactive) | 87.5% (active) | 0% (inactive) | 0% (inactive) | 81.8% (active)
3 | CCCCCCCCCCCC[As](=O)(O)O | 0% (inactive) | 31% (inactive) | 99.4% (active) | -1% (inactive) | 26% (inactive) | 99.3% (active) | 7% (inactive) | 48% (inactive) | 98.2% (active) | -3% (inactive) | 46% (inactive) | 98.5% (active) | 3% (inactive) | 53% (inactive) | 99.2% (active) | 6% (inactive) | 51% (inactive) | 98.9% (active)
4 | [O]=[Sb]([OH])([OH])[c]1ccccc1 | 95% (active) | 98% (active) | 99.5% (active) and -13.8% (inactive) | 91% (active) | 99% (active) | 99.5% (active) and -26.9% (inactive) | 94% (active) | 99% (active) | 99.2% (active) and 28.1% (inactive) | 94% (active) | 98% (active) | 99.4% (active) and 23% (inactive) | 93% (active) | 98% (active) | 99.3% (active) and 17.1% (inactive) | 94% (active) | 98% (active) | 99.2% (active) and 6.5% (inactive)
5 | S=c1[nH]c2ccccc2s1 | -8% (inactive) | 45% (inactive) | 3.25% (inactive) and 53.4% (inactive) | -7% (inactive) | 52% (inactive) | -22.3% (inactive) and 30.1% (inactive) | -3% (inactive) | 51% (inactive) | 15.8% (inactive) and 62% (inactive) | -12% (inactive) | 1% (inactive) | -11.1% (inactive) and 11.7% (inactive) | -4% (inactive) | 29% (inactive) | 8.85% (inactive) and 55.8% (inactive) | -7% (inactive) | 38% (inactive) | 4.95% (inactive) and 71.9% (active)
6 | c1cc[c]([Sn]([c]2ccccc2)([c]2ccccc2)[CH]2CCCCC2)cc1 | 1% (inactive) | 89% (active) | 92.7% (active) | 7% (inactive) | 94% (active) | 97.2% (active) | 20% (inactive) | 93% (active) | 97.7% (active) | -2% (inactive) | 91% (active) | 98.3% (active) | 1% (inactive) | 93% (active) | 98% (active) | 19% (inactive) | 91% (active) | 97% (active)
7 | CC(Cl)CN(C)C (centres undefined) | 24% (inactive) | 74% (active) | 75.3% (active) and 30.4% (inactive) | -5% (inactive) | 13% (inactive) | 1.1% (inactive) and -17.4% (inactive) | 25% (inactive) | 57% (inactive) | 54.5% (inactive) and 33.9% (inactive) | -1% (inactive) | 3% (inactive) | -55.5% (inactive) and 7.95% (inactive) | -8% (inactive) | -10% (inactive) | -20.4% (inactive) and -16.6% (inactive) | 11% (inactive) | 37% (inactive) | 57% (inactive) and 18.3% (inactive)
8 | Cc1c([C@H](C)[C@@H]2NC[C@@H](C)C[C@H]2O)ccc2c1C[C@H]1[C@H]2CC=C2C[C@@H](O)CC[C@@]21C | 10% (inactive) and -5% (inactive) | 71% (active) and 36% (inactive) | 84.3% (active) and 88.5% (active) | -1% (inactive) | 52% (inactive) and 0% (inactive) | 75.2% (active) and 79.2% (active) | 7% (inactive) and -12% (inactive) | 85% (active) and 6% (inactive) | 76.8% (active) and 86.2% (active) | -6% (inactive) and -7% (inactive) | 58% (inactive) and 8% (inactive) | 77.3% (active) and 82.8% (active) | 11% (inactive) and -18% (inactive) | 74% (active) and 1% (inactive) | 86.2% (active) and 19.4% (inactive) | 2% (inactive) and 0% (inactive) | 59% (inactive) and 40% (inactive) | 85% (active) and 87.5% (active)
